# Results reported in PubChem BioAssay.
# Where “and” joins values, the source holds several entries; their conditions need not be identical. Identical values can stand only once. Calls of active or inactive are those of the source.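 The calls were made as follows, unless noted: active = thallium flux through the channel raised or lowered by more than 3 SD from vehicle-only wells, actives on both sides; inactive = the rest.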
# Experiments:
# [1] = galactose survival enhancers in mitochondrial complex I cybrids – cell-based, galactose medium, ATP luminescence, primary screen (AID 1645843;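 active = z-score of at least 1.8 in each of two replicates, scored against plate mean and spread of sample wells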;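 also: positive z means more ATP and so rescue of galactose-driven cybrid death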); details: complex I mutant cybrid cells, 72 h, active compounds read high
# F380Y = test: BK channel mutant inhibitors and activators – cell-based, U2OS BacMam, thallium flux, beta subunits, selectivity assay, profiling panel (AID 1259406); details: U2OS BacMam BK variants, at 30 µM;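 also: initial slope of Thallos dye fluorescence rise after thallium is added; log ratio against the mean of 0.3% DMSO vehicle wells on the same plate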
# F380Y/beta1 = test: as above; details: U2OS BacMam BK variants, at 30 µM
# [2] = target: NAD(+) hydrolase SARM1 (Homo sapiens) (UniProt Q6SZW1); test: blocking NAD cleavage by SARM1 SAM-TIR – cell lysate, NAD-Glo luminescence (AID 1508614;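 active = compound whose remaining NAD level is above about 45 nM, limit read from the data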;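 also: higher remaining NAD means stronger inhibition of SARM1 NADase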); details: SAM-TIR HEK293T lysate NADase, at 1 µM, active compounds read high
# Chain of NAD(+) hydrolase SARM1 (Homo sapiens) (Q6SZW1 whole entry, looked up, the tested form may be a part): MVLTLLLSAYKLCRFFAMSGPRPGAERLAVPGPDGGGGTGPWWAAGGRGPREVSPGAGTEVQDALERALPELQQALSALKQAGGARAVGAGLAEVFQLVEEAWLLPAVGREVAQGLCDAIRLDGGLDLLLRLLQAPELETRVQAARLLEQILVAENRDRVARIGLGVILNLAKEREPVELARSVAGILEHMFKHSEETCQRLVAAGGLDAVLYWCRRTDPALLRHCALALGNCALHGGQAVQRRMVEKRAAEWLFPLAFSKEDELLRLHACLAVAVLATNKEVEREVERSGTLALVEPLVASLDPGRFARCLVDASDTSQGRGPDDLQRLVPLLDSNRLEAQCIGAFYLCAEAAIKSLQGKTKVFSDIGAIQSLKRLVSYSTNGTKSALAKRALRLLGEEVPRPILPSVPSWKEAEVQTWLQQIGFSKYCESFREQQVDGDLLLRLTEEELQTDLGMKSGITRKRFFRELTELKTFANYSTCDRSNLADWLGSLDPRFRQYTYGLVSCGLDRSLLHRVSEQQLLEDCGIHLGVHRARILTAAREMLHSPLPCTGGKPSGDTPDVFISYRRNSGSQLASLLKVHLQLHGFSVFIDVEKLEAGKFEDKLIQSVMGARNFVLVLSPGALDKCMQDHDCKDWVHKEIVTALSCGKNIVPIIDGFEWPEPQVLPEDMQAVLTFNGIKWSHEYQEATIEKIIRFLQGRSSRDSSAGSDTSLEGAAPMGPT
# [3] = target: Mitogen-activated protein kinase 7 (Homo sapiens) (UniProt Q13164); test: Gal4-ERK5 driven luciferase induction – cell-based, HTS, primary screen (AID 1508626;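 active = luciferase signal above three times the same-plate solvent-only control wells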;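 also: luciferase driven by Gal4-ERK5 fusion binding five Gal4 sites before minimal TATA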); details: HeLa Gal4-ERK5 transactivation, 18 h, at 5 µM, active compounds read high
# Chain of Mitogen-activated protein kinase 7 (Homo sapiens) (Q13164 whole entry, looked up, the tested form may be a part): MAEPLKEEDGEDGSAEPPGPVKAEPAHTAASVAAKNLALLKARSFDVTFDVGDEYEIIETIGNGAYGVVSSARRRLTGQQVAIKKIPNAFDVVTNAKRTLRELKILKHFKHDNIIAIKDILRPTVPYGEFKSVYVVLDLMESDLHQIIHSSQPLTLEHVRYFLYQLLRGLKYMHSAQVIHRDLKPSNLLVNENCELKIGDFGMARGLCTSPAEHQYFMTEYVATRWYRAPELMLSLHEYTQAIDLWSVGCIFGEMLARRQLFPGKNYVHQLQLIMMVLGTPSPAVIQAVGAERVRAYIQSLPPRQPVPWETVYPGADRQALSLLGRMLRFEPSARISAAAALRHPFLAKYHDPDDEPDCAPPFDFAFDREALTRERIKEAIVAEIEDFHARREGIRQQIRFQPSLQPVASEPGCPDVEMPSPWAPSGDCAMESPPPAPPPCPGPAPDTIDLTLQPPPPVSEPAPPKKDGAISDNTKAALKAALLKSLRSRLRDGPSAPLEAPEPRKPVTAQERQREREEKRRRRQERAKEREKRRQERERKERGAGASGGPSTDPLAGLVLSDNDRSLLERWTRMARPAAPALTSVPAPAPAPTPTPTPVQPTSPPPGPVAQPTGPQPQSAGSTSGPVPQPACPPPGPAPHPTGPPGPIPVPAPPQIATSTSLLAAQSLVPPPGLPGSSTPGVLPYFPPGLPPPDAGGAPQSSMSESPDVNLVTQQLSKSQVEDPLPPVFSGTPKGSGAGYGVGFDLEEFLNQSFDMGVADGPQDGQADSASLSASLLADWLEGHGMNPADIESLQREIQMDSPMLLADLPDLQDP
smiles,measurement,setting,value
COc1cc(C)c(Cc2cnc(N)nc2N)cc1OC,z-score,[1],0.02 (inactive)
same,log fold change Tl+ flux,F380Y,0.0111 (inactive)
same,log fold change Tl+ flux,F380Y/beta1,0.0334 (inactive)
C[C@]12C[C@H](O)[C@H]3[C@@H](CCC4=CC(=O)CC[C@@]43C)[C@@H]1CC[C@@H]2C(=O)CO,z-score,[1],-0.085 (inactive) and -0.065 (inactive)
same,log fold change Tl+ flux,F380Y,0.0367 (inactive)
same,log fold change Tl+ flux,F380Y/beta1,0.0921 (inactive)
Cc1[nH]cnc1CN1CCc2c(c3ccccc3n2C)C1=O,z-score,[1],-0.045 (inactive)
same,log fold change Tl+ flux,F380Y,0.0315 (inactive)
same,log fold change Tl+ flux,F380Y/beta1,0.0327 (inactive)
CCCCC1(COC(=O)CCC(=O)O)C(=O)N(c2ccccc2)N(c2ccccc2)C1=O,remaining NAD,[2],10 nM (inactive)
C#CCN[C@@H]1CCc2ccccc21,remaining NAD,[2],10 nM (inactive)
CNCC(O)c1ccc(O)c(O)c1 (configuration not stated),z-score,[1],-1.02 (inactive) and -0.655 (inactive)
same,log fold change Tl+ flux,F380Y,-0.0223 (inactive)
same,log fold change Tl+ flux,F380Y/beta1,-0.0248 (inactive)
CCCCCN(C)CCC(O)(P(=O)(O)O)P(=O)(O)O,remaining NAD,[2],10 nM (inactive)
CN(Cc1cnc2nc(N)nc(N)c2n1)c1ccc(C(=O)N[C@@H](CCC(=O)O)C(=O)O)cc1,z-score,[1],-1.06 (inactive) and -0.71 (inactive)
same,log fold change Tl+ flux,F380Y,-0.0413 (inactive)
Cc1ccc(NC(=O)c2ccc(CN3CCN(C)CC3)cc2)cc1Nc1nccc(-c2cccnc2)n1,remaining NAD,[2],10 nM (inactive)
same,z-score,[1],-1.09 (inactive) and -0.785 (inactive)
same,log fold change Tl+ flux,F380Y,0.141 (active)
CCOc1cc(N)c(Cl)cc1C(=O)NCC1CN(Cc2ccc(F)cc2)CCO1 (configuration not stated),z-score,[1],0.725 (inactive)
same,log fold change Tl+ flux,F380Y,-0.0328 (inactive)
same,log fold change Tl+ flux,F380Y/beta1,0.0819 (inactive)
O=C(O)/C=C/c1ccc(Cn2ccnc2)cc1,z-score,[1],0 (inactive) and 0.26 (inactive)
same,log fold change Tl+ flux,F380Y,0.00524 (inactive)
same,log fold change Tl+ flux,F380Y/beta1,0.0144 (inactive)
CCCc1c(OCCCCc2nn[nH]n2)ccc(C(C)=O)c1O,z-score,[1],2.16 (active)
same,log fold change Tl+ flux,F380Y,0.0613 (inactive)
CN1CCN(c2cc3c(cc2F)c(=O)c(C(=O)O)cn3-c2ccc(F)cc2)CC1,remaining NAD,[2],10 nM (inactive)
CN1CCN(C2=Nc3cc(F)ccc3Cc3ccccc32)CC1,z-score,[1],-0.47 (inactive) and -0.18 (inactive)
same,log fold change Tl+ flux,F380Y,0.06 (inactive)
same,log fold change Tl+ flux,F380Y/beta1,0.0457 (inactive)
CCOC(=O)n1ccn(C)c1=S,remaining NAD,[2],10 nM (inactive)
O=C(O)CSCC(=O)NC1CCSC1=O (configuration not stated),remaining NAD,[2],10 nM (inactive)
C[C@@H]1CN(c2c(F)c(F)c3c(=O)c(C(=O)O)cn(C4CC4)c3c2F)C[C@H](C)N1,remaining NAD,[2],10 nM (inactive)
COC(=O)CCc1ccc(OCC(O)CNC(C)C)cc1 (configuration not stated),z-score,[1],0.52 (inactive) and 0.07 (inactive)
same,log fold change Tl+ flux,F380Y,-0.0174 (inactive)
same,log fold change Tl+ flux,F380Y/beta1,0.0192 (inactive)
CC(=O)Oc1c(C)c(C)c2c(c1C)CC[C@@](C)(CCC[C@H](C)CCC[C@H](C)CCCC(C)C)O2,remaining NAD,[2],10 nM (inactive)
CN1CCC(=C2c3ccccc3CCc3sccc32)CC1,remaining NAD,[2],10 nM (inactive)
same,luciferase signal,[3],76 AU (inactive)
same,z-score,[1],-0.795 (inactive)
same,log fold change Tl+ flux,F380Y,-0.0249 (inactive)
CN(CCCN1c2ccccc2CCc2ccccc21)CC(=O)c1ccc(Cl)cc1,z-score,[1],-1.82 (inactive) and -0.185 (inactive)
same,log fold change Tl+ flux,F380Y,-0.0806 (inactive)
same,log fold change Tl+ flux,F380Y/beta1,-0.0237 (inactive)
O=C(O)CCCCC1CCSS1 (configuration not stated),remaining NAD,[2],10 nM (inactive)
